From PubChem BioAssay (NCATS)
Records with an inconclusive call do not appear. Activity calls are given as the source filed them. Unless noted, the call rests on the fitted dose curve; in most records, active means well fitted curve in the direction sought with a large enough effect; inconclusive means small, poorly fitted or top-dose-only effect, or another doubt; inactive means no such curve, though single readings can be large; an effect the other way counts as inactive or inconclusive.

What was measured:
[1] = molecular target: Endonuclease 4 (Escherichia coli (strain K12)) (UniProt P0A6C1); assay: Counterscreen for APE1 Inhibitors: qHTS Validation Assay for Inhibitors of Endonuclease IV (AID 1708); further: on the % scale 0 is the no-effect control and ±100 the full control effect
Procedure, shortened: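 qHTS concentration-response format; LOPAC1280 tested under APE1-screen conditions. 2 nM enzyme, 15 min compound preincubation at RT, then 50 nM TAMRA/BHQ-2 abasic substrate; kinetic fluorescence read, three reads at 60 s intervals.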

[2] = qHTS for differential inhibitors of proliferation of Plasmodium falciparum line 7G8 (AID 1815);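 further: parasite growth measured after three days of incubation; plate controls were vehicle wells for no effect and reference inhibitor wells for full effect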
[3] = qHTS for differential inhibitors of proliferation of Plasmodium falciparum line 3D7 (AID 1876);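 further: parasite growth measured after three days of culture; 0% = vehicle wells and -100% = reference inhibitor wells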
[4] = qHTS for differential inhibitors of proliferation of Plasmodium falciparum line D10 (AID 1877);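 further: parasites grown with compound for 72 h before DNA staining; plate controls were vehicle wells for no effect and reference inhibitor wells for full effect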
[5] = qHTS for differential inhibitors of proliferation of Plasmodium falciparum line Dd2 (AID 1882); details: Potency: Plasmodium falciparum Dd2 proliferation inhibition;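 further: series mostly up to about 29 µM; plate controls were DMSO vehicle for no effect and 0.29 µM artemisinin for full effect; nearly all actives have a fitted effect of over 65% in size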
Procedure, shortened: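 Dd2-infected erythrocytes (0.3% parasitemia, 2.5% hematocrit final) incubated with compound 72 h at 37 C, 5% CO2; lysed with saponin/Triton buffer containing SYBR Green I, incubated overnight in the dark, then read by fluorescence (485/535 nm). Normalized to 0.29 uM artemisinin and DMSO.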

[6] = qHTS for differential inhibitors of proliferation of Plasmodium falciparum line HB3 (AID 1886); details: Potency: Plasmodium falciparum HB3 proliferation inhibition;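 further: parasites grown with compound for 72 h before SYBR Green readout; plate controls were vehicle for no effect and reference inhibitor for full effect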
[7] = qHTS Assay for Modulators of Human Peripheral Myelin Protein 22 (PMP22) Expression/Activity (AID 1967; active means well fitted curve in the direction sought with a large enough effect in the signal ratio; the % refers to the signal ratio;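 further: 0% = untreated cells and 100% end not stated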)
Procedure, shortened: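 Readout is the corrected green/red luminescence ratio after 24 h compound exposure, normalised to untreated cells (0%). Engineered MSC80 mouse Schwann cells express green luciferase from the mouse Pmp22 promoter and red luciferase from EF-alpha as internal control.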

[8] = molecular target: ATP-dependent DNA helicase Q1 (Homo sapiens) (UniProt P46063); assay: qHTS Validation Assay for Inhibitors of RecQ-Like Dna Helicase 1 (RECQ1) (AID 2353);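 further: plate controls were DMSO vehicle for no effect and enzyme-free control for full effect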
Procedure, shortened: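 50 nM RECQ1T1 preincubated 15 min with compound in Tris pH 8.0 buffer with MgCl2, DTT, Tween-20 and 2.5 ug/ml poly(dI-dC); started with 200 nM TAMRA/BHQ-2 forked duplex and 2 mM ATP. Unwinding read as fluorescence (525/598 nm), two reads 2 h apart.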

[9] = molecular target: RecQ-like DNA helicase BLM (Homo sapiens) (UniProt P54132); assay: qHTS Validation Assay for Inhibitors of Bloom's syndrome helicase (BLM) (AID 2364);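 further: plate controls were DMSO vehicle for no effect and enzyme-free control for full effect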
Procedure, shortened: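 Forked 20-bp duplex substrate (200 nM, TAMRA/BHQ-2) plus 2 mM ATP added after 15 min compound preincubation with 50 nM enzyme, pH 8.0, poly(dI-dC) 2.5 ug/ml. Strand separation followed by fluorescence (525/598 nm) over 2 h, normalized to enzyme-free and DMSO controls.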

[10] = Validation screen for small molecules that induce DNA re-replication in MCF 10A normal breast cells (AID 463097); further: 0% is about no effect; nearly all actives have a fitted effect of over 60% in size
Procedure, shortened: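 Read-out is Hoechst total nuclear intensity by fluorescence scanning imager, flagging increased high-DNA-content nuclei. Compounds were incubated with MCF 10A cells for 48 hr (37 C, 5% CO2) before 40 min staining.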

[11] = Quantitative high throughput screen for delayed death inhibitors of the malarial parasite plastid, 96 hour incubation (AID 488745);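 further: luciferase-expressing P. falciparum in erythrocytes at 2% hematocrit and 0.1% parasitemia; series mostly up to about 29 µM; on the % scale 0 is the no-effect control and ±100 the full control effect; nearly all actives have a fitted effect of over 70% in size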
Procedure, shortened: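 Infected erythrocytes were added to compound in Albumax-supplemented RPMI 1640 at 0.1% parasitemia and 2% hematocrit (final), incubated 96 h at 37 C under 5% CO2, then luciferase reagent was added and luminescence measured.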

[12] = Quantitative high throughput screen for delayed death inhibitors of the malarial parasite plastid, 48 hour incubation (AID 488752); further: on the % scale 0 is the no-effect control and ±100 the full control effect; nearly all actives have a fitted effect of over 65% in size
Procedure, shortened: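 Readout is firefly luciferase luminescence from a reporter integrated into the parasite genome, with lower signal taken as inhibited growth. Infected red cells (0.1% parasitemia, 2% hematocrit final) are cultured with compound for one 48 h cycle at 37 C.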

[13] = molecular target: M-phase phosphoprotein 8 (Homo sapiens) (UniProt Q99549); assay: qHTS Validation Assay for Inhibitors for MPP8 Chromodomain Interactions with Methylated Histone Tails (AID 488949);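 further: AlphaScreen signal from MPP8 chromodomain bound to biotinylated H3K9me3 peptide; top concentration of the series differs between compounds; on the % scale 0 is the no-effect control and ±100 the full control effect; nearly all actives have a fitted effect of over 55% in size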
Procedure, shortened: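 AlphaScreen proximity signal from streptavidin donor and Ni-chelate acceptor beads (10 ug/mL each) reported binding of MPP8 to trimethyl-K9 H3(1-18) peptide, both at 50 nM. The complex formed 30 min before a 30 min compound exposure at room temperature, in PBS pH 7.4.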

[14] = molecular target: Transient receptor potential cation channel subfamily V member 1 (Homo sapiens) (UniProt Q8NER1); assay: HTS Assay for Compounds that Act as Enhancers of the Vanilloid Receptor 1 (AID 488979); further: 0% is about no effect
Procedure, shortened: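 Calcium influx kinetics via Fluo-8 (480/520 nm) in TRPV1-expressing cells, 2000/well cultured overnight at 35.5C. Compound-alone read 3 min (agonist phase), followed by EC20 capsaicin challenge for 2 min (enhancer phase).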

[15] = molecular target: Thyrotropin receptor (Homo sapiens) (UniProt P16473); assay: qHTS Assay for Antagonists of the Thyroid Stimulating Hormone Receptor (AID 488980); further: series mostly up to about 58 µM; 0% is about no effect
Procedure, shortened: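 Inhibition of cAMP raised by EC80 TSH (4 nM final) was read by HTRF, with lysate cAMP competing against cAMP-d2 for cryptate antibody after 30 min at room temperature. The cells were transfected HEK293 held in phosphodiesterase inhibitor RO 20-1724 at 70 uM.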

[16] = molecular target: Thyrotropin-releasing hormone receptor (Homo sapiens) (UniProt P34981); assay: qHTS for Small Molecule Agonists and Allosteric Enhancers of Human TRH Receptor: Validation Screen for Agonists (AID 493127;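 active means calcium activation more than 3 SD above the typical response in the agonist read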;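 further: intracellular calcium rise by fluo-8 fluorescence before TRH EC20 addition; 0% is about no effect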); details: TRH receptor agonist cell assay; at 2 µM; stronger effect = higher value
Procedure, shortened: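 Cells 2000/well, 10% FCS, 18 h 33.5C/5% CO2 → fluo-8 Ca dye, RT 30 min–1.5 h → FDSS baseline 10 × 1 s → compound added → 230 cycles (1 s/cycle) agonist mode. TRH controls.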

[17] = molecular target: Galactokinase (Homo sapiens) (UniProt P51570); assay: qHTS Validation Assay for Inhibitors of Human Galactokinase (GALK) (AID 493189); further: 0% is about no effect
Procedure, shortened: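 Inhibition was measured as remaining ATP, detected by luciferase luminescence after a 1 h room-temperature reaction. Final conditions: 5 nM GALK, 100 uM galactose, 35 uM ATP, pH 8.0 HEPES buffer.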

[18] = Validation screen for small molecules that induce DNA re-replication in SW480 colon adenocarcinoma cells (AID 504364); further: 0% is about no effect
Procedure, shortened: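 250 cells/well; compound pinned in; 48 hr, 37 C, 5% CO2; Hoechst added, 40 min; nuclear fluorescence imaged, 405 ex / 500-530 em; re-replication scored as increase in high-intensity nuclei.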

[19] = molecular target: DNA dC->dU-editing enzyme APOBEC-3G (Homo sapiens) (UniProt Q9HC16); assay: qHTS for inhibitors of Vif-A3G interactions: Validation (AID 588379); further: 0% is about no effect
Procedure, shortened: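 HeLa cells stably expressing Vif and A3G-eYFP, 700 cells/well, incubated overnight at 37 deg C, then exposed to compound overnight at 37 deg C. Inhibition of Vif-mediated degradation read as increased yellow fluorescence (Ex 488/Em 500-530) by laser-scanning cytometry.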

[20] = molecular target: Voltage-gated inwardly rectifying potassium channel KCNH2 (Homo sapiens) (UniProt Q12809); assay: qHTS Assay for Small Molecule Inhibitors of the Human hERG Channel Activity (AID 588834);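 further: top concentration of the series differs between compounds; on the % scale 0 is the no-effect control and ±100 the full control effect; lower thallium flux fluorescence means stronger hERG block; nearly all actives have a fitted effect of over 50% in size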
Procedure, shortened: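 Kinetic FDSS fluorescence; U2OS + hERG BacMam (~100 virus particles/cell); FluxOR Tl+ flux; ~10 min cpd; AC50 (Hill).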

[21] = test system: Zika virus NS2B-NS3 protease; assay: Primary screen GU AMC qHTS for Zika virus inhibitors (AID 1347154);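 further: 0% = no-inhibitor control and -100% = no-enzyme control; nearly all actives have a fitted effect of over 70% in size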
Procedure, shortened: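 Fluorogenic AMC-substrate cleavage by noncovalent NS2B-NS3 protease complex (25 nM, pH 8.0 Tris buffer with Tween 20) followed for 15 minutes at room temperature (~20% conversion). Percent inhibition from ex340/em450 signal change, fitted by 4-parameter Hill equation.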

[22] = Primary qHTS for small molecule stabilizers of the endoplasmic reticulum resident proteome: Secreted ER Calcium Modulated Protein (SERCaMP) assay (AID 1508630); further: on the % scale 0 is the no-effect control and ±100 the full control effect
Procedure, shortened: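 GLuc-SERCaMP-expressing SH-SY5Y cells, pretreated 16 h with compound, are challenged with thapsigargin to empty ER calcium stores; after 4 h, coelenterazine is added directly to the medium and luminescence is imaged.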

Sequence of Thyrotropin-releasing hormone receptor (Homo sapiens) (P34981 whole entry, looked up): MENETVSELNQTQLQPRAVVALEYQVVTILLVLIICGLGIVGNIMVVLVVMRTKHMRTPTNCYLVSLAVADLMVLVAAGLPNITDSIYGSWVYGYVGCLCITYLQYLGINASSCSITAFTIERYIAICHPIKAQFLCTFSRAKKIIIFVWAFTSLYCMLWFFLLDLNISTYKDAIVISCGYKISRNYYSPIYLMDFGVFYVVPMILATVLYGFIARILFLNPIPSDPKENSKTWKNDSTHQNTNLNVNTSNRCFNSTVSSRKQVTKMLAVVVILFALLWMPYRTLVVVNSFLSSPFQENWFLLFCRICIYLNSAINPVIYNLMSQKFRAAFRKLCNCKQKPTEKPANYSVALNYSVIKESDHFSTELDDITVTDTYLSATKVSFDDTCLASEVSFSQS
Sequence of Transient receptor potential cation channel subfamily V member 1 (Homo sapiens) (Q8NER1 whole entry, looked up): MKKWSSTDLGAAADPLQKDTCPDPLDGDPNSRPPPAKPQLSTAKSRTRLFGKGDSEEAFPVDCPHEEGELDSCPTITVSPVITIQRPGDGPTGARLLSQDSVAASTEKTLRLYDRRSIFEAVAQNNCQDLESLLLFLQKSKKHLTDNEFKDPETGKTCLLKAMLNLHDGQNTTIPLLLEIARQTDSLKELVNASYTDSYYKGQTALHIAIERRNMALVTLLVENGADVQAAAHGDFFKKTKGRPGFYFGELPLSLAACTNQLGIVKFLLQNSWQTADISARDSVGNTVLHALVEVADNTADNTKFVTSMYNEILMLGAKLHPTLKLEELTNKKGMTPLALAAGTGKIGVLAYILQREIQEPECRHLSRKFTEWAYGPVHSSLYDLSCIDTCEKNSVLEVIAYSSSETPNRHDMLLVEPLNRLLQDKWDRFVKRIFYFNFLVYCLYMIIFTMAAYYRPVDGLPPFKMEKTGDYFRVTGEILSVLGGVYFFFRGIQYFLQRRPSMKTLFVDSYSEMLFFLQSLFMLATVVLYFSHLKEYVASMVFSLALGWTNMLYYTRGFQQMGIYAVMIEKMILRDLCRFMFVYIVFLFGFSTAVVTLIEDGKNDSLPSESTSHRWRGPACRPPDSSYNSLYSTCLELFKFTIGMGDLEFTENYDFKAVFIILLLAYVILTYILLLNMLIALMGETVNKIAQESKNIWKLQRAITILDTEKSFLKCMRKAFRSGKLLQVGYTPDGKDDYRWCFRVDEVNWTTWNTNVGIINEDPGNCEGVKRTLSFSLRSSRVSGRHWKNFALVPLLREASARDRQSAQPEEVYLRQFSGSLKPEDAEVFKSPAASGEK
Sequence of DNA dC->dU-editing enzyme APOBEC-3G (Homo sapiens) (Q9HC16 whole entry, looked up): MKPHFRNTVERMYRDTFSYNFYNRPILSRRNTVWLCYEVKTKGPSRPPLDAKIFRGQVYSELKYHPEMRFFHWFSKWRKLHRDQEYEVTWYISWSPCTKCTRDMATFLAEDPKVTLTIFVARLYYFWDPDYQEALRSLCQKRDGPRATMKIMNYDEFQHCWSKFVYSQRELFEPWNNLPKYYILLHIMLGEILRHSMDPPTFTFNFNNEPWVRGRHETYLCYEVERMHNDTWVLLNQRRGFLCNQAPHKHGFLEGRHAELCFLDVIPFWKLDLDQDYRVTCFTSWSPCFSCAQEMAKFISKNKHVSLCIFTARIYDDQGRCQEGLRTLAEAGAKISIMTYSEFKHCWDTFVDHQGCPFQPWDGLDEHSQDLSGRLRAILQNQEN
Sequence of M-phase phosphoprotein 8 (Homo sapiens) (Q99549 whole entry, looked up): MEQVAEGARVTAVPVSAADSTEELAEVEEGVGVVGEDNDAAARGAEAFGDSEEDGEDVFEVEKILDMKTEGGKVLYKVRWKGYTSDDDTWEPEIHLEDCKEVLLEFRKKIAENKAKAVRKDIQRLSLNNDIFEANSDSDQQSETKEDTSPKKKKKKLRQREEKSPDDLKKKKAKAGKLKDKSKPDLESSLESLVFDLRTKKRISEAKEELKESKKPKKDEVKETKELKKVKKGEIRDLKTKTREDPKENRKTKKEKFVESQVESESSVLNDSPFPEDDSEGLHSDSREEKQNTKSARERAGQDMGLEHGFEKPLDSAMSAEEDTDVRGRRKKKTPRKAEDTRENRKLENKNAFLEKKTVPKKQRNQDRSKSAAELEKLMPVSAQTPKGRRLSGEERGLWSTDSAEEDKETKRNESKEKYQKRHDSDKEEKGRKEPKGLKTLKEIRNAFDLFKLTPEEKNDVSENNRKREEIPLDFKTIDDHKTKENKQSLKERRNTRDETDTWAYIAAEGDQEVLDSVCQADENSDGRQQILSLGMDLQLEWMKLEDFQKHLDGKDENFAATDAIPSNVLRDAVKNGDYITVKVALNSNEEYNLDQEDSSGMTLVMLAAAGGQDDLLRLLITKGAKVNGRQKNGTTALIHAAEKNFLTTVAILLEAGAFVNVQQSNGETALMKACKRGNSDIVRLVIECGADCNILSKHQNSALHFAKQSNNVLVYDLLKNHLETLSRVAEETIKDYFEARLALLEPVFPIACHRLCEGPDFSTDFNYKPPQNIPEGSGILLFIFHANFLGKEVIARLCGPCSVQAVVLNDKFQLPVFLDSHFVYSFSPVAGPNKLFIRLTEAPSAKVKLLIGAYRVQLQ
Sequence of Thyrotropin receptor (Homo sapiens) (P16473 whole entry, looked up): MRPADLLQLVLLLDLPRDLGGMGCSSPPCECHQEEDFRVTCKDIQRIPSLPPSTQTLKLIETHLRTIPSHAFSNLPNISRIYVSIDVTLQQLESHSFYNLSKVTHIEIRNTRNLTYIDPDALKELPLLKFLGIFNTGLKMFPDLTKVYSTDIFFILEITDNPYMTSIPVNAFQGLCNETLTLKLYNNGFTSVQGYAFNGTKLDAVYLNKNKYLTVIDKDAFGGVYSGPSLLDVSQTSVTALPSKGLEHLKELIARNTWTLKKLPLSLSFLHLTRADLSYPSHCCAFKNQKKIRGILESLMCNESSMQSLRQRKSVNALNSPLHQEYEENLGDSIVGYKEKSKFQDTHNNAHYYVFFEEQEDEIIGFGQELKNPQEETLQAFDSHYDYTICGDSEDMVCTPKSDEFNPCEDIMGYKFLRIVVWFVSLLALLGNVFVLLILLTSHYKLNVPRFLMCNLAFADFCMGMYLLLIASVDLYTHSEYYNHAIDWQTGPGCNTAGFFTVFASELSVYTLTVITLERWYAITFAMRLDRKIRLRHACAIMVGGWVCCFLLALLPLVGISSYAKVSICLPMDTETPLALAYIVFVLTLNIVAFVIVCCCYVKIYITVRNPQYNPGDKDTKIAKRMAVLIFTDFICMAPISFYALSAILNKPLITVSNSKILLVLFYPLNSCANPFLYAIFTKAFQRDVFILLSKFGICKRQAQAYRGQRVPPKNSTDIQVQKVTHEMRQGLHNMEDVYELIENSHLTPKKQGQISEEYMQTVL
Sequence of ATP-dependent DNA helicase Q1 (Homo sapiens) (P46063 whole entry, looked up): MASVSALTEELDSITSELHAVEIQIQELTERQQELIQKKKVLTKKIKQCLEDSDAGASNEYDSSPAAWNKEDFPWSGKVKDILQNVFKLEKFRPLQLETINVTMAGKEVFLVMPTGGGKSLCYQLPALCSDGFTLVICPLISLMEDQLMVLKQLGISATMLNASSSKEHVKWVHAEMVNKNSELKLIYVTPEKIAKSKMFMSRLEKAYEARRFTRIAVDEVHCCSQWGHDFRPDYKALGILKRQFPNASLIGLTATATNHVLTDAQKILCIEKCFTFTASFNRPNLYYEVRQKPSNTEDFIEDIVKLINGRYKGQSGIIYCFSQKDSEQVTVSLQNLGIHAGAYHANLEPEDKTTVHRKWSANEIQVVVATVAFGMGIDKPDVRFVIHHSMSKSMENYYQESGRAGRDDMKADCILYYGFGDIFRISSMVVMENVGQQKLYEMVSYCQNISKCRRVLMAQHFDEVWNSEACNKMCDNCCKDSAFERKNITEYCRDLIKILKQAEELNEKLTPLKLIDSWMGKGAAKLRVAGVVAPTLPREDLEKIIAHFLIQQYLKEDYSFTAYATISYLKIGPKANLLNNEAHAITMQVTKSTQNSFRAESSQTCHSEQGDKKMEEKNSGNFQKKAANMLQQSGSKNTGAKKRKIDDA
Sequence of Galactokinase (Homo sapiens) (P51570 whole entry, looked up): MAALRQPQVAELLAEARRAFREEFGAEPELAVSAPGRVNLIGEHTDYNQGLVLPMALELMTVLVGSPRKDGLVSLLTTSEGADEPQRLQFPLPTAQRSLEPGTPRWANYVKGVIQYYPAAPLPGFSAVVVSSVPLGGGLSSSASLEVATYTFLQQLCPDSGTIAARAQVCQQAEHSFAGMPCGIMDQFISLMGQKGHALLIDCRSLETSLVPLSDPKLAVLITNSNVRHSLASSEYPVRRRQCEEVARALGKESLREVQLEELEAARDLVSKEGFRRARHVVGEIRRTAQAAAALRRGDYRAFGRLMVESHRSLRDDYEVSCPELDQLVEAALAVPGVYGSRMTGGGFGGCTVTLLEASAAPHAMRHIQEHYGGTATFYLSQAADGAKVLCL

CC(N)=NCc1cccc(CN)c1
inactive: Potency [1] | Potency [2] | Potency [3] | Potency [4] | Potency [5] | Potency [6] | outcome [7] | Potency [8] | Potency [9] | Potency [10] | Potency [11] | Potency [12] | Potency [13] | outcome [14] | outcome [15] | activation [16] -0.25% | outcome [17] | outcome [18] | Potency [19] | Potency [20] | Potency [21] | Potency [22]
